Experimental data from PubChem BioAssay (EPA / NIEHS).
Values joined by “and” are separate entries in the source; they are usually repeats but may differ in a detail not shown here. Identical values can stand only once. Some structures have more than one record in an assay (separate samples or runs), and their calls can disagree. Active and inactive are the calls of the source. Rule for the calls: active = hit-call score of the fitted dose curve at least 0.9, where 1 is the maximum; inactive = score below 0.9.

Read-out: Monocyte Chemoattractant Protein-1 (MCP1), CCL2 (gene 6347)
Experiment: BSK_3C_MCP1: BioMAP Diversity Plus: 3C Assay for Monocyte Chemoattractant Protein-1 (MCP1) Biomarker Activity (AID 2283017)
Settings: primary human endothelial cells (HUVEC); actives raise or lower the signal
Procedure: BSK_3C is a cell-based, multiplexed-readout assay that uses umbilical vein endothelium, a human vascular primary cell, with measurements taken at 24 hours after chemical dosing in a 96-well plate.BSK_3C_MCP1 is an assay component measured in the BSK_3C assay. It measures MCP-1 antibody related to regulation of gene expression using ELISA technology.Data from the assay component BSK_3C_MCP1 was analyzed into 1 assay endpoint. This assay endpoint, BSK_3C_MCP1, was analyzed with bidirectional fitting relative to DMSO as the negative control and baseline of activity. Using a type of binding reporter, gain or loss-of-signal activity can be used to understand changes in the signaling as they relate to the gene CCL2. Furthermore, this assay endpoint can be referred to as a primary readout, because this assay has produced multiple assay endpoints where this one serves a signaling function. To generalize the intended target to other relatable targets, this assay endpoint is annotated to the cytokine intended target family, where the subfamily is chemotactic factor.
The levels of cell surface (or secreted, indicated by the prefix "s") biomarker endpoints were measured by ELISA. Overt cytotoxicity to cells in confluent adherent cultures (all systems other than the BT system) was assessed by measuring total protein levels using sulforhodamine B (SRB) staining in parallel cultures at the time of biomarker measurements, indicated as SRB endpoints. For proliferation assays for adherent cell types, individual cell types are cultured at sub-confluence and relative cell numbers quantified by SRB staining at time points optimized for each system (48 h: 3C and CASM3C systems; 72 h: BT and HDF3CGF systems; 96 h: SAg system). SRB was performed by staining cells with 0.1% SRB after fixation with 10% TCA and reading wells at 560 nm.Viability and proliferation of PBMC (T cells) was quantified by Alamar Blue reduction for the SAg and BT systems. For PBMC viability (referred to as PBMC Cytotoxicity within the assay endpoint names), cells were plated (75,000/well in a 96-well plate) and then chemical samples added for 1 h before addition of activators, SEB and TSST-1 (20 ng/mL final concentration each). Cells were incubated for 90 h. Then, Alamar Blue (20 uL/well) (Invitrogen, Cat DAL1100) was added for 6 h, and the plates were read with a fluorescence microplate reader at 546/580 nm (excitation/emission). For PBMC proliferation, cells were plated and activated as above but incubated for only 16 h prior to addition of Alamar Blue. Plates were read after 6 h.

SMILES	outcome	AC50
NC(=O)C(F)(F)C(F)(F)C(F)(F)C(F)(F)F	inactive	
FC(F)(F)C(F)(F)CNCC(F)(F)C(F)(F)F	inactive	
FC(F)(F)C(F)(F)C(F)(F)C(F)(F)C(F)(F)C(F)(F)CC1CO1 (stereo not given)	inactive	
FC(F)(F)C(F)(F)C(F)(F)C(F)(F)CCI	inactive	
CC(=O)Nc1ccc(N=Nc2cc(C)ccc2O)cc1	inactive	
C=C(C)C(=O)OCCC(F)(F)C(F)(F)C(F)(F)C(F)(F)C(F)(C(F)(F)F)C(F)(F)F	inactive	
OCCCC(F)(F)C(F)(F)C(F)(F)C(F)(F)C(F)(F)C(F)(F)C(F)(F)F		30.8 µM (active) and 44.4 µM (active)
CCCCCCCOC(=O)c1ccccc1C(=O)OCCCCCCC	inactive	
O=C(O)C(F)(F)C(F)(F)C(F)(F)C(F)(F)C(F)(F)C(F)(F)C(F)(F)C(F)(F)Cl		47.5 µM (active) and 30 µM (active)
FC(F)(Br)C(F)(F)C(F)(F)C(F)(F)C(F)(F)C(F)(F)Br	inactive	
FC(F)(F)C(F)(F)C(F)(F)C(F)(F)C(F)(F)C(F)(F)C(F)(F)I	inactive	
Nc1ccc([N+](=O)[O-])cc1O	inactive	
O=C(O)C(F)(F)C(F)(F)C(F)(F)C(F)(F)C(F)(F)C(F)(F)C(F)(F)C(F)(F)C(F)(F)C(F)F	inactive	47.1 µM (active)
O=P(O)(O)OCCC(F)(F)C(F)(F)C(F)(F)C(F)(F)C(F)(F)C(F)(F)F	inactive	
CCO[Si](CCC(F)(F)C(F)(F)C(F)(F)C(F)(F)C(F)(F)C(F)(F)F)(OCC)OCC	inactive	
N=C(N)C(F)(F)C(F)(F)C(F)(F)C(F)(F)C(F)(F)C(F)(F)C(F)(F)F	inactive	46.3 µM (active)
CS(C)(=O)=O	inactive	
CCCCCCCCC(F)(F)C(F)(F)C(F)(F)C(F)(F)C(F)(F)C(F)(F)F	inactive	
O=C(O)C=C(C(F)(F)F)C(F)(F)F	inactive	

SMILES	outcome	AC50
O=S(=O)(OCCOC(F)(F)F)C(F)(F)F	inactive	
O[Si](c1ccccc1)(c1ccccc1)c1ccccc1		37.6 µM (active)
CO[Si](OC)(c1ccccc1)c1ccccc1		32 µM (active)
O=C(O)C(F)(F)C(F)(F)F	inactive	23 µM (active)
CC(CCl)OP(=O)(OC(C)CCl)OC(C)CCl (stereo not given)	inactive	
O=S(=O)(O)C(F)(F)C(F)(F)C(F)(F)C(F)(F)C(F)(F)C(F)(F)C(F)(F)F	inactive	
O=C(O)C(F)(F)C(F)(F)C(F)F	inactive	
O=C(O)C(F)(F)C(F)(F)OC(F)(F)F	inactive	
OCC(F)(F)C(F)(F)C(F)(F)C(F)F	inactive	
FC(F)(I)C(F)(F)C(F)(F)C(F)(F)I		44.5 µM (active) and 49 µM (active) and 51.6 µM (active)
O=C(O)C(F)(F)C(F)(F)C(F)(F)C(F)(F)C(F)(F)C(F)(F)C(F)(F)C(F)(F)C(F)(F)C(F)(F)C(F)(F)C(F)(F)F	inactive	
OCCCC(F)(F)C(F)(F)C(F)(F)F	inactive	
O=C(O)C(F)(OC(F)(F)C(F)(OC(F)(F)C(F)(F)C(F)(F)F)C(F)(F)F)C(F)(F)F (stereo not given)	inactive	
O=C(CC(=O)C(F)(F)C(F)(F)F)C(F)(F)F		30 µM (active) and 21.7 µM (active)
CCCCC(CC)COP(=O)(O)OCC(CC)CCCC (stereo not given)	inactive	
OCC(F)(F)C(F)(F)C(F)(F)C(F)(F)C(F)(F)C(F)F	inactive	
COC(=O)CCC(F)(F)C(F)(F)C(F)(F)C(F)(F)F	inactive	
FC(F)(F)C(F)(F)C(F)(F)CI	inactive	
